The results in this text go back to the supplement of paper PMC6555819.

Assay in all cases: PBM binding z-score (relative to random genomic background probes); higher = stronger binding; sequences stand for … in GC…GCGATTGACAGCGTAGAATGAAGG
The test system of test [1] is FXR:RXRa (NR concentration 270 nM, RXRa partner concentration 90 nM). In a few lines: (§1)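 Custom Agilent 4×180K protein-binding microarrays carried double-stranded probes. Their 34-nt variable regions held direct-repeat seeds, single-nucleotide variants, half-site ablations and random human genomic background sequences. Arrays were incubated 1 h with ligand-free nuclear receptor dimers in PBS pH 7.4, 2% milk, 0.02% Triton X-100, 1 mM DTT, 0.2 mg/mL BSA and 0.4 mg/ml salmon testes DNA. Antibodies against each partner (one per run) detected binding, and scanned fluorescence was regression-normalized. Binding z-scores use random background probes as reference.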

Test [2] relates to LXRa:RXRa (NR concentration 270 nM, RXRa partner concentration 90 nM). The essentials: as §1
In test [3] the test system is LXRa homodimer (NR concentration 270 nM). In a few lines:
as §1

In test [4] the test system is LXRb:RXRa (NR concentration 270 nM, RXRa partner concentration 90 nM). In a few lines: as §1
Test [5] relates to LXRb homodimer (NR concentration 270 nM). In a few lines: as §1
In test [6] the test system is PPARa:RXRa (NR concentration 270 nM, RXRa partner concentration 90 nM). In a few lines:
as §1

In test [7] the test system is PPARg:RXRa (NR concentration 180 nM, RXRa partner concentration 90 nM). The essentials: as §1
The test system of test [8] is PPARg:RXRa 270nM:90nM, anti-RXR (NR concentration 270 nM, RXRa partner concentration 90 nM). The essentials:
as §1

Test [9] relates to PPARg:RXRa 30nM:10nM, anti-RXR (NR concentration 30 nM, RXRa partner concentration 10 nM). In a few lines:
as §1

For test [10], the system named is PPARg:RXRa 90nM:30nM, anti-RXR (NR concentration 90 nM, RXRa partner concentration 30 nM). The essentials: as §1
In test [11] the test system is PPARg:RXRa DBDmut IVT, anti-RXR (DBD mutation: RXRa K156A/R161A, NR concentration 270 nM, RXRa partner concentration 90 nM). The essentials:
as §1

For test [12], the system named is PPARg:RXRa IVT, anti-PPARg (NR concentration 270 nM, RXRa partner concentration 90 nM). In a few lines: as §1
Test [13] has as its system PPARg DBDmut:RXRa IVT, anti-PPARg (DBD mutation: PPARg1 K132A/R137A, NR concentration 270 nM, RXRa partner concentration 90 nM). The essentials:
as §1

For test [14], the system named is PPARg DBDmut IVT, anti-PPARg (DBD mutation: PPARg1 K132A/R137A, NR concentration 270 nM). In a few lines:
as §1

Test [15] relates to PPARg homodimer (NR concentration 180 nM). In a few lines:
as §1

In test [16] the test system is PXR:RXRa (NR concentration 270 nM, RXRa partner concentration 90 nM). In a few lines:
as §1

Test [17] deals with PXR homodimer (NR concentration 270 nM). The essentials: as §1
Test [18] has as its system RARa:RXR (NR concentration 270 nM, RXRa partner concentration 90 nM). The essentials: as §1
For test [19], the system named is RARa homodimer (NR concentration 270 nM). The essentials: as §1
For test [20], the system named is RARb:RXRa (NR concentration 270 nM, RXRa partner concentration 90 nM). The essentials:
as §1

In the case of TATACAGGGTCAAAGGCCTGAGTACGAATGTCGA, the PBM binding z-score in [1] stood at 7.13; in [2], 6.36; in test [3], 2.31; in [4], 4.5; in [5], 2.28; in test [6], 5.81. Also, the PBM binding z-score in test [7] was 6.92; in test [8], 6.47; in [9] it was 3.45; in [10], 5.74; in test [11] it was 2.08; in test [12], 4.32. Besides, the PBM binding z-score worked out at 3.81 in test [13]; 3.06 in test [14]; 4.01 in test [15]; 3.86 in test [16]; 0.321 in test [17]; 5.15 in [18]. In addition, the figures for the PBM binding z-score in test [19] and in test [20] were 1.29 and 4.2, respectively.

Turning to TCTTGTAGATCAAGAAGGTTAAGAAAGCCTGAGT, the PBM binding z-score in test [1] was 0.542; in [2], 0.704; in [3], -0.24; in test [4] it was 0.833; in test [5] it was -0.584; in [6] it was 1.44. The PBM binding z-score in test [7] is -0.11; in [8], 1.65; in [9], 2.96; in test [10] it was 2.31; in [11], 1.65; in [12], 0.53. Also, the PBM binding z-score is -0.357 in test [13]; 0.523 in [14]; 0.323 in test [15]; 0.858 in test [16]; 0.332 in [17]; 0.941 in test [18]. The values for the PBM binding z-score in [19] and in [20] were 0.353 and 0.732, respectively.

Turning to TCATATAGGTAAAGATGAAAGTCGAACGATATGA, the PBM binding z-score in test [1] is 0.255; in test [2], 0.326; in test [3], -0.224; in [4], 0.183; in [5], -0.264; in test [6], 0.972. The PBM binding z-score worked out at 1.38 in test [7]; 2.08 in test [8]; 3.79 in [9]; 3.02 in test [10]; 3.2 in test [11]; 1.97 in [12]. Besides, the PBM binding z-score is 1.28 in test [13]; 0.63 in test [14]; -1.18 in [15]; -0.0573 in test [16]; -0.0684 in test [17]; 0.268 in [18]. The PBM binding z-score turned out to be 0.0923 in [19] and 0.318 in test [20].

As to CCGACTGGGGCAGAAAGGTTACCAGACCATCCGG, the PBM binding z-score in test [1] is 0.0987; in test [2], 0.481; in [3], -0.312; in test [4] it was 0.525; in test [5] it was -1.23; in test [6] it was 2.1. Besides, the PBM binding z-score in test [7] was found to be 1.47; in test [8], 2.61; in test [9] it was 0.619; in test [10], 2.04; in [11], 1.28; in test [12] it was 2.02. Moreover, the PBM binding z-score was -0.764 in [13]; -1.01 in test [14]; 0.446 in test [15]; 0.737 in test [16]; -0.356 in test [17]; 1.47 in [18]. Moreover, the PBM binding z-score is -0.579 in test [19] and 1.89 in [20].

As to ATACCAAGGTGATCGTTAGGTCGTTGATACTAAC, the PBM binding z-score in test [1] is 1.05; in test [2], 0.551; in [3] it was 0.24; in test [4] it was 0.374; in test [5], -0.0967; in test [6] it was 0.452. For the same sequence, the PBM binding z-score in test [7] was 0.242; in test [8], 0.192; in [9] it was -0.144; in [10], -0.131; in [11], 0.451; in test [12], 1.04. Also, the PBM binding z-score in [13] is 0.332; in [14], 1.27; in [15], 0.52; in [16], 0.494; in [17], 0.467; in test [18] it was 1.25. For the same sequence, the PBM binding z-score is 0.0968 in test [19] and 0.816 in test [20].

As to CCGACTGGGGCAAGGTTAGCATAACGCACAGCCA, the PBM binding z-score in test [1] is -0.312; in [2] it was -0.11; in test [3], -0.322; in [4], -0.208; in test [5] it was -1.24; in test [6], 1.23. Besides, the PBM binding z-score amounted to 2.6 in [7]; 3.06 in [8]; 0.844 in [9]; 2.39 in [10]; 2.73 in [11]; 2.99 in test [12]. Moreover, the PBM binding z-score was -1.11 in test [13]; -0.288 in test [14]; 0.409 in test [15]; -0.179 in test [16]; -0.316 in test [17]; -0.0446 in test [18]. Also, the figures for the PBM binding z-score in [19] and in test [20] were -0.606 and 1.22, respectively.

CTGACTGGGGCAAGGTTACCATAACGCACAGCCA: the PBM binding z-score in test [1] was 0.457; in test [2] it was 0.792; in test [3], -0.00434; in [4], 1.54; in test [5] it was -0.221; in test [6], 2.63. For the same sequence, the PBM binding z-score amounted to 4.03 in [7]; 4.4 in test [8]; 1.45 in test [9]; 3.67 in test [10]; 4.8 in [11]; 5.05 in test [12]. Also, the PBM binding z-score in test [13] is 0.266; in test [14] it was 0.0884; in test [15], 0.436; in [16], 0.519; in [17], 0.00598; in test [18], 0.987. Moreover, the PBM binding z-score in test [19] was found to be 0.104; in test [20] it was 1.86.
